Experimental findings from PubChem BioAssay AID778 (Sanford-Burnham Center for Chemical Genomics, 2007) are described below.

The structures appear in SMILES notation. In all, about 96,000 compounds went through this assay and about 20,000 (21%) were called active.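 The calls were made as follows: active = CYP2C19 inhibition above a set limit at 5 µM in the primary screen (cut at about 50% in these data); inactive = the rest.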 Not all results are given here.

In the experiment the target is Cytochrome P450 2C19 (Homo sapiens) (UniProt P33261). The experiment can be described thus: blockers of cytochrome P450 2C19 activity – biochemical, luminescence, ADME assay, primary screen (AID 778).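 Also: plate controls were negative control wells for no effect and 2.5 mM tranylcypromine positive control for full effect.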 The following applies: CYP2C19 Supersomes, luciferin-H EGE luminescence, 30 min; at 5 µM; active compounds read high.
Chain of Cytochrome P450 2C19 (Homo sapiens) (P33261 whole entry, looked up): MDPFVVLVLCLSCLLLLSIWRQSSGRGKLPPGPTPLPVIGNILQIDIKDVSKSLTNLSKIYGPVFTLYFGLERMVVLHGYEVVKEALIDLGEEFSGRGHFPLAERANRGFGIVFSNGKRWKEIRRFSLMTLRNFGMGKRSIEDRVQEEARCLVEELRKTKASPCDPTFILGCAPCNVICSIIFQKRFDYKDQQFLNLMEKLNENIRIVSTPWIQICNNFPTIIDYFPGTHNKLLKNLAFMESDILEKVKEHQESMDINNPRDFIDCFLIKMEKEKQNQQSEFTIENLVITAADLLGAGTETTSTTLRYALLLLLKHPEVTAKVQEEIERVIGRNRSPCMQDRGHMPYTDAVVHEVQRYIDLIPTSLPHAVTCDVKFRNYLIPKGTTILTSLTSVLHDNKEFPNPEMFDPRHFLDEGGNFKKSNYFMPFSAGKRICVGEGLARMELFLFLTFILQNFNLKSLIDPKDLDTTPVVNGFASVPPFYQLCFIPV
The term inhibition denotes the relative decrease from the control value, in per cent. In the case of `Cc1ccccc1Nc1nc(N)nc(CN2CCN(c3ccccn3)CC2)n1`, the inhibition is 12.9% (inactive).
Turning to `CCC(c1nnnn1Cc1ccco1)N(Cc1cc2cc(OC)ccc2[nH]c1=O)C1CCCCC1` (configuration not stated), the inhibition is 53.6% (active).
The value for `CN(C)c1ccc(CNC23CN4CN(CN(C4)C2)C3)cc1` was 0.2% (inactive).
On to `CC1CCCN(Cc2nc3c(c(=O)n(C)c(=O)n3C)n2CC(=O)c2ccccc2)C1` (configuration not stated), for which the inhibition is 15.6% (inactive).
Turning to `CCCCN=C(N)/C(C(=O)OCC)=C(\O)c1ccc(OC)cc1`, the inhibition is 54.8% (active).
With `CC(=O)c1sc(NC(=O)c2cccc3ccccc23)nc1C` the figure was -21.9% (inactive); with `CCCCN=C1N/C(=C\c2ccco2)C(=O)N1c1ccccc1`, 0.7% (inactive).
With `COc1ccc(NC(=O)COC(=O)Cn2c(C)nc3ccccc32)cc1OC`, the inhibition is -0.3% (inactive).
The value for `CCOc1ccc(CN(Cc2ccco2)S(=O)(=O)c2ccc(-n3cnnn3)c(OC)c2)cc1` was 57.7% (active).
Consider `CC1CCCCC1NC(=O)CSc1nnc(N)s1` (configuration not stated), for which the inhibition was 4% (inactive).
For the molecule `O=C(O)c1cscn1`, the inhibition was -12.7% (inactive).
The value for `CN(C)CC(O)COc1ccc(C(C)(C)c2ccc(OCC(O)CN(C)C)cc2)cc1` (configuration not stated) was -7.2% (inactive).
The value for `c1ccc(COc2nsnc2N2CCOCC2)cc1` was 98.5% (active); that for `Cc1nc2cc(NC(=O)NCc3ccccc3)ccc2o1` was -8.7% (inactive).
Regarding `O=C(Cn1[nH]c(=O)c2ccccc2c1=O)Nc1cccc(-c2nnc3n2CCCCC3)c1`, the inhibition is 25.7% (inactive).
On to `Cn1c(=O)c2[nH]c(NCC3CCCO3)nc2n(-c2ccccc2)c1=O` (configuration not stated), for which the inhibition was -1% (inactive).
Turning to `CCOC(=O)c1ccc2c(c1)nc(SCC(=O)NC(C)C)n2CC`, the inhibition was 85.7% (active).
Regarding `CS(=O)(=O)c1ccc2c(c1)SC1=NC(=O)/C(=C/c3ccco3)C(=N)N12`, the inhibition was 8.6% (inactive).
With `CCOC(=O)c1oc2ccccc2c1NC(=O)c1cccs1` the figure was 5.8% (inactive); with `O=C1NC(c2cc3c(cc2Cl)OCO3)Oc2ccccc21` (configuration not stated), 55.5% (active).
The value for `C[C@H](NC(=O)OC(C)(C)C)c1nnc(SCC(=O)Nc2ccc(Br)cc2)o1` was 62.5% (active).
`Cc1ccc(C(=O)NNC(=O)c2cc3cc4ccccc4nc3s2)cc1`: the inhibition was -3.1% (inactive).
Regarding `c1ccc2c(c1)OCC(CNc1ncnc3nc[nH]c13)O2` (configuration not stated), the inhibition was 4% (inactive).
The value for `CC(C)OCCCNC(=O)CNC(=O)c1cccs1` was 14% (inactive); that for `CCNc1nc(SCCOc2ccccc2)nc(N(C)C)n1` was 12.3% (inactive).
On to `COc1cc(NC(=O)N2CCOCC2)cc(OC)c1`, for which the inhibition was -9.7% (inactive).
With `COc1ccccc1C(=O)Nc1nc2nc(-c3ccccc3)cc(=O)n2[nH]1`, the inhibition is 7.1% (inactive).
The value for `Cc1ccc(CNC(=O)C2CC(c3ccccc3[N+](=O)[O-])=NO2)o1` (configuration not stated) was 61.7% (active); that for `CCOC(=O)C1Sc2[nH]c(=O)sc2C(c2ccc(Cl)cc2)C1C(=O)OCC` (configuration not stated) was 24.6% (inactive).
For the molecule `O=C(OCC(O)C(O)COC(=O)c1ccccc1)c1ccccc1` (configuration not stated), the inhibition was 83.5% (active).
With `Cc1ccc(N(C(=O)CC2NC(=O)NC2=O)C2(C(=O)NC3CCCC3)CCCCC2)cc1` (configuration not stated) the figure was -3.8% (inactive).
With `O=c1cc(CN2CCN(c3cccc(Cl)c3)CC2)c2cc3c(cc2o1)CCCC3` the figure was 12.6% (inactive).
The value for `COCc1cc(C)nc(Nc2cc(C)ccc2C)c1C#N` was 19.8% (inactive).
Consider `COc1ccc(CC(=O)Nc2ccc3c(c2)CCC3)cc1S(=O)(=O)N1CCOCC1`, for which the inhibition is 54.5% (active).
With `O=C(Cn1c(-c2ccc(Cl)cc2)noc1=O)N1CCN(c2ccccc2F)CC1` the figure was 12.6% (inactive).
With `Cc1cccc(C)c1NC1=NC(=S)N(c2ccc(N(C)C)cc2)C1(C)C` the figure was -1% (inactive); with `Cc1ccc2oc(=O)c3cnn(CC(=O)N(Cc4ccco4)C4CCCCC4)c3c2c1`, 7.4% (inactive); with `CS(=O)(=O)N(CC(O)Cn1c2ccccc2c2ccccc21)c1cccc2ccccc12` (configuration not stated), 77% (active).
With `CC(=O)Nc1cccc(Oc2cc(C#N)c(C#N)cc2N2CCOCC2)c1` the figure was 5.2% (inactive); with `O=C(Nc1nccs1)c1cc(S(=O)(=O)N2CCOCC2)c(Cl)cc1Cl`, 12.5% (inactive).
As to `Cc1c(-c2ccccc2)nc(N)c(C#N)c1-c1cccs1`, the inhibition was 0.7% (inactive).
With `CCOCC(=O)Nc1cc(OC)c(Cl)cc1OC`, the inhibition was 29.8% (inactive).
Regarding `COc1ccc(N2C(=O)CC(N3CCC(C(N)=O)CC3)C2=O)cc1` (configuration not stated), the inhibition is -28.9% (inactive).
As to `CCOc1ccc(NC(=O)N2CCN(CC)CC2)cc1`, the inhibition is -6.1% (inactive).
The value for `CCOC(=O)Cn1c(CN(Cc2ccccc2)Cc2ccccc2)nc2c1c(=O)[nH]c(=O)n2C` was 16.4% (inactive); that for `CC(C)(C)c1ccc(C(=O)NNC(=O)Cc2ccccc2)cc1` was 23.9% (inactive); that for `N#CC(=C1SC=CS1)c1nc(-c2ccccc2)cs1` was 65.1% (active).
With `CCCCOc1ccc(NC(=O)CSCC(=O)OCC)cc1` the figure was 14.3% (inactive); with `COc1ccc(NC(=O)CSc2nc(NS(=O)(=O)c3ccc(C)cc3)cc(=O)[nH]2)cc1`, 85.4% (active); with `Nc1cc(=O)nc(SCc2ccccc2)n1Cc1ccco1`, 32.6% (inactive).
`COc1cc(OC)cc(C(=O)Nc2ncc3c(n2)CC(C)(C)CC3=O)c1`: the inhibition was 9.1% (inactive).
Take `COc1cccc(-c2nc(S(=O)(=O)c3ccccc3)c(N3CCOCC3)o2)c1`: the inhibition is 27.7% (inactive).
With `CC(CNC(=O)c1ccc(Br)o1)NC(=O)c1ccc(Br)o1` (configuration not stated) the figure was 10.7% (inactive); with `O=C(c1ccco1)N1CCN(C(=O)c2ccc(COc3ccc(F)cc3)o2)CC1`, 25.1% (inactive).
Regarding `Cc1cc2cc(CNC(=O)c3cccs3)ccc2[nH]1`, the inhibition was 86.8% (active).
Regarding `O=C(NNC(=O)c1cccnc1)Nc1ccccc1`, the inhibition was -10.3% (inactive).
The value for `COc1ccccc1NC(=O)CN1CCN(S(=O)(=O)c2ccc(Br)cc2)CC1` was 34% (inactive); that for `Cn1c(=O)c2c(n(Cc3ccccc3)c1=O)NC(=O)C2CC(=O)N1CCc2ccccc2C1` (configuration not stated) was -9.3% (inactive).
`CCN1CCN(Cc2c(O)ccc3c(=O)c(-c4ccc(OC)c(OC)c4)c(C(F)(F)F)oc23)CC1`: the inhibition was 12% (inactive).
The value for `CCOC(=O)C1=C(c2ccccc2)O/C(=C(/C(=O)OC)C(F)(F)F)S1` was 11.1% (inactive).
The value for `CCN(CC)C(=O)CSc1nnc(CNc2ccc(F)cc2)n1Cc1ccco1` was -8.4% (inactive); that for `O=C(NC1CCCCC1)C1CC(=O)N(CCc2ccccc2)C1` (configuration not stated) was -5.3% (inactive).
With `CC1=CC(C)(C)N(C(=O)CSc2nccn2C)c2cc(C)ccc21` the figure was 82.8% (active); with `O=C(Nc1ccccc1C(F)(F)F)c1cc(-c2ccc(O)cc2)on1`, 6.8% (inactive); with `CS(=O)(=O)c1sc2nc(-c3ccccc3)cc(-c3ccccc3)c2c1N`, -2.6% (inactive).
For `CC(C)(C)n1nnnc1C(c1cccs1)N(Cc1cccnc1)CC1CCCO1` (configuration not stated), the inhibition is 31.5% (inactive).
With `Cc1cc(C(=O)Nc2ccccc2N2CCOCC2)c2ccccc2n1` the figure was 29.8% (inactive).
For `CC(=O)Nc1nc(C)c(Cc2ccccc2)c(=O)[nH]1`, the inhibition is 6.3% (inactive).
With `CCOc1cccc(-c2nn3c(-c4ccccn4)nnc3s2)c1` the figure was -1.6% (inactive); with `Cn1c(=O)c(C(=O)Nc2ncccn2)c(O)c2ccccc21`, 7.9% (inactive); with `O=C1CCCc2c1[nH]c1ccc(Br)cc21`, 15.9% (inactive).
For `COc1ccc2c(CC(=O)Nc3nnc(C4CC4)s3)coc2c1`, the inhibition was 12.6% (inactive).
The value for `Cc1onc(-c2ccccc2)c1C(=O)Nc1ccccc1C#N` was 86.7% (active); that for `COC(=O)CCSc1cc([N+](=O)[O-])cc2c1c(C1OCCS1)nn2-c1ccccc1` (configuration not stated) was 8.6% (inactive); that for `CC(C)C(=O)Nc1ccc2c(c1)oc1ccccc12` was 13.2% (inactive).
Consider `COc1ccc(C(=O)NN(C)c2nc(-c3ccccc3)cc(C)c2S(C)(=O)=O)cc1`, for which the inhibition is 10.6% (inactive).
On to `N=c1c2c(-c3ccccc3)c(-c3ccccc3)oc2ncn1Cc1ccco1`, for which the inhibition is 19.1% (inactive).
The value for `CCN(CC)CCN1C(=O)C(=O)/C(=C(/O)c2cnn(-c3ccccc3)c2C)C1c1cccs1` (configuration not stated) was -2% (inactive).
As for `COc1ccc(C(C(=O)NCc2ccccc2)N(Cc2cccs2)C(=O)c2cnccn2)cc1` (configuration not stated), the inhibition was 47% (inactive).
With `COc1cc(CNCc2cccs2)cc(Br)c1OC` the figure was 68.5% (active).
With `CCOC(=O)N1CCN(CC(=O)n2c(C)c(C)c3ccccc32)CC1` the figure was 37.1% (inactive); with `CC1CN(C2CCCCC2)c2nc3c(c(=O)n(C)c(=O)n3C)n2C1` (configuration not stated), 29.5% (inactive); with `O=c1[nH]nc(Cc2ccccn2)c2ccccc12`, -0.8% (inactive).
As for `CCOC1CS(=O)(=O)CC1OCC` (configuration not stated), the inhibition is -10.9% (inactive).
In the case of `CN(C)c1cc[n+](Cc2ccccc2)cc1`, the inhibition was -3.4% (inactive).
The value for `Cc1ccc(-c2nnc(C)c(N3CC(C)OC(C)C3)n2)cc1` (configuration not stated) was 7.3% (inactive).
With `CN1CCN(c2ccc(NC(=O)COc3ccc(Cl)cc3Cl)cc2)CC1` the figure was 17.9% (inactive); with `Cc1ccc2oc(=O)c3cnn(CC(=O)N4CCCCCC4)c3c2c1`, -5.2% (inactive).
On to `CC(=O)Nc1cccc(-c2csc(Nc3cccc(C)n3)n2)c1`, for which the inhibition was 5.7% (inactive).
The value for `O=C(NCCCN1CCN(Cc2ccccc2)CC1)C1CCN(S(=O)(=O)N2CCCC2)CC1` was -1.9% (inactive).
With `CCn1c(CNc2ccc(OC)cc2)nnc1SCC(=O)c1ccc(OC)cc1`, the inhibition is 33.9% (inactive).
`O=S(=O)(O)CCN1CCOCC1`: the inhibition is 2.1% (inactive).
The value for `Cc1noc(NS(=O)(=O)c2ccc(N3CC(O)=C(c4ccccc4)C3=N)cc2)c1C` was -16.7% (inactive).
On to `O=C1CCCC(O)=C1C=NCCc1ccccc1`, for which the inhibition is 12.8% (inactive).
With `O=C(CNC(=O)Cc1ccccc1)NCC(=O)OCC(=O)c1ccccc1Cl` the figure was 1.6% (inactive); with `O=C(OC1CCCCC1=O)c1cccc(S(=O)(=O)NCc2ccccc2)c1` (configuration not stated), 41.1% (inactive); with `O=[N+]([O-])c1ccc(Oc2ccc(F)cc2Br)c2ccncc12`, 31% (inactive).
